Paper PMC7862700, “An all-to-all approach to the identification of sequence-specific readers for epigenetic DNA modifications on cytosine”

How the values were obtained:
Test in all cases: DAPPL (digital affinity profiling via proximity ligation, sequencing); 10 mM Tris-HCl pH 7.5, 50 mM NaCl, 1 mM DTT, 4% glycerol, room temperature, 30 min; GST-TFs on glutathione beads, 16-mer random dsDNA library, 0.1% formaldehyde crosslink after washing; high values mean tight binding
FLI1 = molecular target: T1, FLI1 (Homo sapiens, UniProt Q01543 1-452); conditions: protein: recombinant; tags: N-terminal GST; dsDNA, one strand shown
T1 sequence: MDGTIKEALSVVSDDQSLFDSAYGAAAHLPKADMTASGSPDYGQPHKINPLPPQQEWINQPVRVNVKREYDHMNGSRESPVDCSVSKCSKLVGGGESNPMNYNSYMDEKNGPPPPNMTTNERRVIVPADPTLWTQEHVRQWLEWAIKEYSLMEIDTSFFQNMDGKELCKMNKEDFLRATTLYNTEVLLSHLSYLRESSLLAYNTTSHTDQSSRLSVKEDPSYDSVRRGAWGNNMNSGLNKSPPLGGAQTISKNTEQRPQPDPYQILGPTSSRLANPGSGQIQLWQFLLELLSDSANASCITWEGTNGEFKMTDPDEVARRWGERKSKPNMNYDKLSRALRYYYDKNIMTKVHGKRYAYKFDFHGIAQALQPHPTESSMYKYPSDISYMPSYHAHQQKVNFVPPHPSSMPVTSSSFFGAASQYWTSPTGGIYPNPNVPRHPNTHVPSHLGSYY
How it was run: (§1)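 After expression in yeast as GST fusions, human transcription factors were bound to glutathione beads, DNA-barcoded and mixed with a tag-only sample. The pools were incubated with 200 nmole of a 16-mer random double-stranded DNA library in Tris/NaCl/DTT/glycerol buffer (30 min, room temperature), washed and crosslinked with 0.1% formaldehyde. Proximity ligation with BsaI/T4 ligase ran for 1 h at 37 °C, before PCR amplification and sequencing on an Illumina NextSeq500. Binding signal is a hexamer's read frequency for a factor divided by its frequency for the tag-only sample.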

ELK1 = molecular target: T2, ELK1 (Homo sapiens, UniProt P19419 1-428); conditions: protein: recombinant; tags: N-terminal GST; dsDNA, one strand shown
T2 sequence: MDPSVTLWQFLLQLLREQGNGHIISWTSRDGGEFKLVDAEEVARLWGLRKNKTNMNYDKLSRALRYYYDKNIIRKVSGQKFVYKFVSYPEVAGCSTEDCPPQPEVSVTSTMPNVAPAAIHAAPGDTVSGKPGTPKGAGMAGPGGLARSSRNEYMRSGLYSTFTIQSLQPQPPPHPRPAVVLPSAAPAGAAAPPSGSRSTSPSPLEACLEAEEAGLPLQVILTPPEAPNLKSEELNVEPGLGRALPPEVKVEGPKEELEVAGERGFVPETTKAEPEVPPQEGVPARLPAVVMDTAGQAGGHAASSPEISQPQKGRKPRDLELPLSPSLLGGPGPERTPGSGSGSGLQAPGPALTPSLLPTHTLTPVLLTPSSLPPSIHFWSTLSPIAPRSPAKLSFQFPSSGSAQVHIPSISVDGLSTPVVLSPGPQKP
How it was run: as §1

GABPA = molecular target: T3, GABPA (Homo sapiens, UniProt Q06546 1-454); conditions: protein: recombinant; tags: N-terminal GST; dsDNA, one strand shown
T3 sequence: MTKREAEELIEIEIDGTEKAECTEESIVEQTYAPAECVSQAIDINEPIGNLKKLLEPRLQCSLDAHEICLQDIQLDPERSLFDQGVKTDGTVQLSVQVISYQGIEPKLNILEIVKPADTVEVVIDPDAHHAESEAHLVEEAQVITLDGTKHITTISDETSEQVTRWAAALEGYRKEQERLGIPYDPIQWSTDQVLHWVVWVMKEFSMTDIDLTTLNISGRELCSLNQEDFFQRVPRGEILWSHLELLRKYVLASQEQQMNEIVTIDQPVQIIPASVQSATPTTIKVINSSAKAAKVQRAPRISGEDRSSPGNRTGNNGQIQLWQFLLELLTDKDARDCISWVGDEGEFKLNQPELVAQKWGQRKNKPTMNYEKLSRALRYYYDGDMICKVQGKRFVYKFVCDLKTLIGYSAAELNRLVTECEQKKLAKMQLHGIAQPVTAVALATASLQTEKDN
How it was run: as §1

ERG = molecular target: T4, ERG (Homo sapiens, UniProt P11308 1-479); conditions: protein: recombinant; tags: N-terminal GST; dsDNA, one strand shown
T4 sequence: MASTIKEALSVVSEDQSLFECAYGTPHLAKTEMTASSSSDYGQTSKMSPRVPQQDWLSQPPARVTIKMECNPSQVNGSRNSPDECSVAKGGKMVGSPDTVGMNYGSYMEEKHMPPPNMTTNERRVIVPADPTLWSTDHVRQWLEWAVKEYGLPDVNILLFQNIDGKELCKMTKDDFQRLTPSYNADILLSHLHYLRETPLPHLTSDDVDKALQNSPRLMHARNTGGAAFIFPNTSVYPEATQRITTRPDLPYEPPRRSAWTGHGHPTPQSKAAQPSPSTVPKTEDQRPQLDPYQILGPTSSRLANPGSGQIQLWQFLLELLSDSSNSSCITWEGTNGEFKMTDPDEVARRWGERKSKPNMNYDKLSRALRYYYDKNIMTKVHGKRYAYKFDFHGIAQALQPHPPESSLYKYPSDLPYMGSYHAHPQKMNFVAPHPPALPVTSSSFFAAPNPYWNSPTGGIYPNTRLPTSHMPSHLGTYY
How it was run: as §1

ELF1 = ELF1 (Homo sapiens, UniProt P32519 1-619); conditions: protein: recombinant; tags: N-terminal GST; dsDNA, one strand shown
ELF1, sequence (P32519 whole entry): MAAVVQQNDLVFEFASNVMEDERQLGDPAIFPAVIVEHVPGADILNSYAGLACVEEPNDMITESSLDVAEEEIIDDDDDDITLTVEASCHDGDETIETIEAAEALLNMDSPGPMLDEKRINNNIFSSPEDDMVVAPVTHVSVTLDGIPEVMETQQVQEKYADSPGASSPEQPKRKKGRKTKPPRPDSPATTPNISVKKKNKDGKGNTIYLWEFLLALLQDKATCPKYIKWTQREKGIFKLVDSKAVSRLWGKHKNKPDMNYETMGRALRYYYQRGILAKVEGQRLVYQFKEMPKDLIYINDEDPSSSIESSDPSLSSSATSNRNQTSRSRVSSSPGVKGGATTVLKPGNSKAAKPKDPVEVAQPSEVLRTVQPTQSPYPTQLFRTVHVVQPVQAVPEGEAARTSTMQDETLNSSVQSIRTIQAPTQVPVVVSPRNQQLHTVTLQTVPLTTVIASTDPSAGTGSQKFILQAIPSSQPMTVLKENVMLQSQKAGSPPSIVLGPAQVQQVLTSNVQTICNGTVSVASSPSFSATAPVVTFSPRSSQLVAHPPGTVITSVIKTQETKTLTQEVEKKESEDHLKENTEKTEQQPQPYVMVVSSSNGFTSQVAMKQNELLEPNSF
How it was run: as §1

EHF = molecular target: T5, EHF (Homo sapiens, UniProt Q9NZC4 1-300); conditions: protein: recombinant; tags: N-terminal GST; dsDNA, one strand shown
T5 sequence: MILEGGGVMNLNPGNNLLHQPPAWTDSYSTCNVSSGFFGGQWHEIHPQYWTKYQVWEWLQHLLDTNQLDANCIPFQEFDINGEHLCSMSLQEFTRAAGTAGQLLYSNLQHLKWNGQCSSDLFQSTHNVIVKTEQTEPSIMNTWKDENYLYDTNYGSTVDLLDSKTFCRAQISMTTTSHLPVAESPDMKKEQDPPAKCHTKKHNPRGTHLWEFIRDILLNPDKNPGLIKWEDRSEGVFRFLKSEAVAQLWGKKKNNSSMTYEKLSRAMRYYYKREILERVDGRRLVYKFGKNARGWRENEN
How it was run: as §1

SPI1 = SPI1 (Homo sapiens, UniProt P17947 1-270); conditions: protein: recombinant; tags: N-terminal GST; dsDNA, one strand shown
How it was run: as §1

SPIB = SPIB (Homo sapiens, UniProt Q01892 1-262); conditions: protein: recombinant; tags: N-terminal GST; dsDNA, one strand shown
SPIB, sequence (Q01892 whole entry): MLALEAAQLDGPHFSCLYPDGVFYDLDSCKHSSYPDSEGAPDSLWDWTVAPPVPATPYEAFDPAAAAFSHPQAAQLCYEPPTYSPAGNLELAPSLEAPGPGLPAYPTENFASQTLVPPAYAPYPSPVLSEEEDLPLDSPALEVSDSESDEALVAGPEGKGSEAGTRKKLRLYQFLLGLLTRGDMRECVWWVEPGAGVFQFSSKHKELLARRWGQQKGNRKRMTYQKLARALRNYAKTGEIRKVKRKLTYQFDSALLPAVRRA
How it was run: as §1

ELK3 = molecular target: T6, ELK3 (Homo sapiens, UniProt P41970 1-407); conditions: protein: recombinant; tags: N-terminal GST; dsDNA, one strand shown
T6 sequence: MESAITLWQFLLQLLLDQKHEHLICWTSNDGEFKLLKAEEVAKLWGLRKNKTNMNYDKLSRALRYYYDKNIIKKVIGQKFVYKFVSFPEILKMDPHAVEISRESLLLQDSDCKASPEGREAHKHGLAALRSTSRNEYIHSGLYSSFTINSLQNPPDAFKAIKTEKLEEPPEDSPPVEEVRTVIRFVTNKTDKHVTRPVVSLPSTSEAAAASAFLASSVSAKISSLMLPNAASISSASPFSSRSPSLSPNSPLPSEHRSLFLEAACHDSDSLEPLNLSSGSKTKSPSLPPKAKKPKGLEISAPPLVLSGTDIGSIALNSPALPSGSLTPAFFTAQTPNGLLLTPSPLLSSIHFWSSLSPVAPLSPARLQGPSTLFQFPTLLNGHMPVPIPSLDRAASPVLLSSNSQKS
How it was run: as §1

FEV = molecular target: T7, FEV (Homo sapiens, UniProt Q99581 1-238); conditions: protein: recombinant; tags: N-terminal GST; dsDNA, one strand shown
T7 sequence: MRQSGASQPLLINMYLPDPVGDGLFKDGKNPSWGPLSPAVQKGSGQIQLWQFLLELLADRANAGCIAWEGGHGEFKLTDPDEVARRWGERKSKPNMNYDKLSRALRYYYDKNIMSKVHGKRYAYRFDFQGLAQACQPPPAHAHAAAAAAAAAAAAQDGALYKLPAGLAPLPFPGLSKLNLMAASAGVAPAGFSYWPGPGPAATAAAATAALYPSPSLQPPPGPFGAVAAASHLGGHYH
How it was run: as §1

ETV5 = ETV5 (Homo sapiens, UniProt P41161 1-510); conditions: protein: recombinant; tags: N-terminal GST; dsDNA, one strand shown
ETV5, sequence (P41161 whole entry): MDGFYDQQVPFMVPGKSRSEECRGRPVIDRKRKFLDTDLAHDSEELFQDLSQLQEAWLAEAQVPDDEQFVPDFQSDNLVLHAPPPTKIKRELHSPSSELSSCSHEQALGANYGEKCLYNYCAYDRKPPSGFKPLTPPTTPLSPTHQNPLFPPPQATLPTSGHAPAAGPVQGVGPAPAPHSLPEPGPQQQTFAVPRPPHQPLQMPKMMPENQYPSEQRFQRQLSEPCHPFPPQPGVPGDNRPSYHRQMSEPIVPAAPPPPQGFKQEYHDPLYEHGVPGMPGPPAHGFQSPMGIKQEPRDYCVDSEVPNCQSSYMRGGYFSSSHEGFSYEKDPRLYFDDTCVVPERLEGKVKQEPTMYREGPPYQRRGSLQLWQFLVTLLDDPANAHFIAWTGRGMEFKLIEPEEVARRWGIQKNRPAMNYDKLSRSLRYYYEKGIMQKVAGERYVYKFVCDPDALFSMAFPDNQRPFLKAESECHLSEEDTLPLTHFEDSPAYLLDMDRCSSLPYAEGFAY
How it was run: as §1

HSF1 = HSF1 (Homo sapiens, UniProt Q00613 1-529); conditions: protein: recombinant; tags: N-terminal GST; chain copies: 3; dsDNA, one strand shown
HSF1, sequence (Q00613 whole entry): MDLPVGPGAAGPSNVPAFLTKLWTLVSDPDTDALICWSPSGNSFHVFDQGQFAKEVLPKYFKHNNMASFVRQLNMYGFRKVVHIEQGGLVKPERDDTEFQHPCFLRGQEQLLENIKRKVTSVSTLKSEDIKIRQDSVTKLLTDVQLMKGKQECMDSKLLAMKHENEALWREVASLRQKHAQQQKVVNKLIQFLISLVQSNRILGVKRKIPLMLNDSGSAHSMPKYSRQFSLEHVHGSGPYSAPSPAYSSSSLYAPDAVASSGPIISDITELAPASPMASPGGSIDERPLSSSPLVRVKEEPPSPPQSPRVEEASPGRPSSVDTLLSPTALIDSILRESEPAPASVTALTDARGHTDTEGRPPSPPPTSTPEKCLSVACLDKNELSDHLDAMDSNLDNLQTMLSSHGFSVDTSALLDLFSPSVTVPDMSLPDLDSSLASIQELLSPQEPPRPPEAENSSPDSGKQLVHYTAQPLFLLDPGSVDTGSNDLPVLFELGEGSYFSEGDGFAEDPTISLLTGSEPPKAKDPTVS
How it was run: as §1

SPIC = molecular target: T8, SPIC (Homo sapiens, UniProt Q8N5J4 1-248); conditions: protein: recombinant; tags: N-terminal GST; dsDNA, one strand shown
T8 sequence: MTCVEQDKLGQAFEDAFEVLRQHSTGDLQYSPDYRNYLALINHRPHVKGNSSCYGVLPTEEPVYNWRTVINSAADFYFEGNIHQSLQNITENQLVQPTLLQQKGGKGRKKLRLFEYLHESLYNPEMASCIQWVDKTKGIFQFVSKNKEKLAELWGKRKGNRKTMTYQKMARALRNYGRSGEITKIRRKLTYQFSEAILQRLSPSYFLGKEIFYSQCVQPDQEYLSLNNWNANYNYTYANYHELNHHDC
How it was run: as §1

ELF4 = ELF4 (Homo sapiens, UniProt Q99607 1-663); conditions: protein: recombinant; tags: N-terminal GST; dsDNA, one strand shown
ELF4, sequence (Q99607 whole entry): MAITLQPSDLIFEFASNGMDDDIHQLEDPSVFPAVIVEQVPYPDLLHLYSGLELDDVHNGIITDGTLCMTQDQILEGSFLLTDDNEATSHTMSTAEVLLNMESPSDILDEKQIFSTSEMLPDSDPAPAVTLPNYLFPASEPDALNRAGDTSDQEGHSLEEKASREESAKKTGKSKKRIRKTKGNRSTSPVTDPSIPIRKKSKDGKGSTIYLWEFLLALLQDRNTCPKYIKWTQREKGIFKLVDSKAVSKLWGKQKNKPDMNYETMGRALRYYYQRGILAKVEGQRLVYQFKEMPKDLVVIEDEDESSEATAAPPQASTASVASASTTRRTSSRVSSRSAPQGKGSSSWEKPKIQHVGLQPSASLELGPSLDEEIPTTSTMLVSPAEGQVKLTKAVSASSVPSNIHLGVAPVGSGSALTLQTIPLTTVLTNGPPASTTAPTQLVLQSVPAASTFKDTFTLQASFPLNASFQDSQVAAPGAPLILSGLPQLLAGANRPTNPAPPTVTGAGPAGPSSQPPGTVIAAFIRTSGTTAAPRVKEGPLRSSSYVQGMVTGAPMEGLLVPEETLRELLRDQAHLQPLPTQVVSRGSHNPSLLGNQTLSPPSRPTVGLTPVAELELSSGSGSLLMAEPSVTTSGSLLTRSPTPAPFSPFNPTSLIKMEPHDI
How it was run: as §1

ELK4 = molecular target: T9, ELK4 (Homo sapiens, UniProt P28324-2 1-405); conditions: protein: recombinant; tags: N-terminal GST; dsDNA, one strand shown
T9 sequence: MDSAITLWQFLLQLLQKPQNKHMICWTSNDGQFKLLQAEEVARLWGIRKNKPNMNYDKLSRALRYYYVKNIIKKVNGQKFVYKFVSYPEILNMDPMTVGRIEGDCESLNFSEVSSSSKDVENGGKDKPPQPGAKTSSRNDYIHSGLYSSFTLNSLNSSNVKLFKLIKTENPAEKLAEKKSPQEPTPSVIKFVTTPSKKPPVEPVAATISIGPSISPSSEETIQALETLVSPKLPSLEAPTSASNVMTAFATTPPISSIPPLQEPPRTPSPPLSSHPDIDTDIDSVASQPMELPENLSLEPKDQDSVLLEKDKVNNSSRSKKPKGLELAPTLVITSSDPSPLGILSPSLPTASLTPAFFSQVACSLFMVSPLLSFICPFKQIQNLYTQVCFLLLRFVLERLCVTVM
How it was run: as §1

ETV2 = molecular target: T10, ETV2 (Homo sapiens, UniProt O00321 1-342); conditions: protein: recombinant; tags: N-terminal GST; dsDNA, one strand shown
T10 sequence: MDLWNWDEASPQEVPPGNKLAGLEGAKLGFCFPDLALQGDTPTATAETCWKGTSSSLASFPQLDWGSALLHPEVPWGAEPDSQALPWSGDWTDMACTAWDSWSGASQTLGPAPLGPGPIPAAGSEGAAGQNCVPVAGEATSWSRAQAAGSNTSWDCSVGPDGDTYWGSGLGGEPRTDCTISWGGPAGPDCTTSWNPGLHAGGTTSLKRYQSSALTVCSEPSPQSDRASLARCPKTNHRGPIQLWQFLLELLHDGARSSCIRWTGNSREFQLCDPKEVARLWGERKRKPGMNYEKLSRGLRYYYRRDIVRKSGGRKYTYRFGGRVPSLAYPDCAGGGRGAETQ
How it was run: as §1

ELF3 = molecular target: T11, ELF3 (Homo sapiens, UniProt P78545 1-371); conditions: protein: recombinant; tags: N-terminal GST; dsDNA, one strand shown
T11 sequence: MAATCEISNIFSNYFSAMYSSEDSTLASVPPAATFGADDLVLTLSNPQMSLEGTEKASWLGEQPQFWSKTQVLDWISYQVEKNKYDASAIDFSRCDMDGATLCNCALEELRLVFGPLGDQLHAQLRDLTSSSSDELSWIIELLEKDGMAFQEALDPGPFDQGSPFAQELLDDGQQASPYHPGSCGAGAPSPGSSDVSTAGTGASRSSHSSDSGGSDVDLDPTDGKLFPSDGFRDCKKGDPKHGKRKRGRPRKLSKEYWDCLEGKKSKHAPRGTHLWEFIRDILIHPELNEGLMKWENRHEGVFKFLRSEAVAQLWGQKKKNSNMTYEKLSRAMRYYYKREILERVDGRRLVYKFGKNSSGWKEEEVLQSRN
How it was run: as §1

CRX = CRX (Homo sapiens, UniProt O43186 1-299); conditions: protein: recombinant; tags: N-terminal GST; dsDNA, one strand shown
CRX, sequence (O43186 whole entry): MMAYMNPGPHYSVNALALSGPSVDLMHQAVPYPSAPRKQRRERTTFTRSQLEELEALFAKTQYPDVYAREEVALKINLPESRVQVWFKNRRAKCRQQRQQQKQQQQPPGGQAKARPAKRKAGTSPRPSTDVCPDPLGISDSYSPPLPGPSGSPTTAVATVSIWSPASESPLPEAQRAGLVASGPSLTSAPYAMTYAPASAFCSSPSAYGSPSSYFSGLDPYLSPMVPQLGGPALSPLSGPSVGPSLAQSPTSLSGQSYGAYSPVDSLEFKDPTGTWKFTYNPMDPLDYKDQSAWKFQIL
How it was run: as §1

ETV1 = ETV1 (Homo sapiens, UniProt P50549 1-477); conditions: protein: recombinant; tags: N-terminal GST; dsDNA, one strand shown
ETV1, sequence (P50549 whole entry): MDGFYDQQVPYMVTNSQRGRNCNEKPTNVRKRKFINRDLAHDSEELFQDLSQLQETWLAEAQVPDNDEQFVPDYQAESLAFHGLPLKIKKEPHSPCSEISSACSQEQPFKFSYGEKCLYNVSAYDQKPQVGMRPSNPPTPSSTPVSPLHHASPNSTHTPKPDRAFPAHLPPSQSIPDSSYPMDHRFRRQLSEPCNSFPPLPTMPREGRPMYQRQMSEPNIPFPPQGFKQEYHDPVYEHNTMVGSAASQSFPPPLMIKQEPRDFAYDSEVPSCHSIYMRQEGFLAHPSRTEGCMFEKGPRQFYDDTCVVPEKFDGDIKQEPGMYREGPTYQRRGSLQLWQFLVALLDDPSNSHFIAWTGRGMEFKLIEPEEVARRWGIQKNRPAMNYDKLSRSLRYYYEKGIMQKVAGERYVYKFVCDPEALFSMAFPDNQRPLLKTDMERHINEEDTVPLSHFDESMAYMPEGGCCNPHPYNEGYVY
How it was run: as §1

Sequence: CCAACT
- binding signal (FLI1): 1.26 fold enrichment (6-mer frequency, TF over GST control)
- binding signal (ELK1): 1.19 fold enrichment (6-mer frequency, TF over GST control)
- binding signal (GABPA): 1.23 fold enrichment (6-mer frequency, TF over GST control)
- binding signal (ERG): 1.26 fold enrichment (6-mer frequency, TF over GST control)
- binding signal (ELF1): 1.25 fold enrichment (6-mer frequency, TF over GST control)
- binding signal (EHF): 1.24 fold enrichment (6-mer frequency, TF over GST control)
- binding signal (SPI1): 1.14 fold enrichment (6-mer frequency, TF over GST control)
- binding signal (SPIB): 1.25 fold enrichment (6-mer frequency, TF over GST control)
- binding signal (ELK3): 1.19 fold enrichment (6-mer frequency, TF over GST control)
- binding signal (FEV): 1.27 fold enrichment (6-mer frequency, TF over GST control)
- binding signal (ETV5): 1.16 fold enrichment (6-mer frequency, TF over GST control)
- binding signal (HSF1): 1.02 fold enrichment (6-mer frequency, TF over GST control)
- binding signal (SPIC): 1.4 fold enrichment (6-mer frequency, TF over GST control)
- binding signal (ELF4): 1.29 fold enrichment (6-mer frequency, TF over GST control)
- binding signal (ELK4): 1.27 fold enrichment (6-mer frequency, TF over GST control)
- binding signal (ETV2): 1.11 fold enrichment (6-mer frequency, TF over GST control)
- binding signal (ELF3): 1.21 fold enrichment (6-mer frequency, TF over GST control)
- binding signal (CRX): 1.01 fold enrichment (6-mer frequency, TF over GST control)
- binding signal (ETV1): 1.21 fold enrichment (6-mer frequency, TF over GST control)
